For part of these data: Potency and affinity values are given separately.
Legend:
Parameters in all cases: scale not given: direction of the effect not stated beside the values
[1] = target: Protein translocase subunit SecA (Escherichia coli (strain K12)) (UniProt P10408); test: Assay to Identify E. coli SecA ATPase Inhibitors; type: functional; conditions: 30 µM
[2] = target: T1, Ubiquitin-activating enzyme e1, putative (Leishmania donovani (strain BPK282A1)) (UniProt E9BSI1); test: Leishmania donovani Ubiquitin Activating Enzyme (LdE1); type: functional; conditions: 30 µM
T1 sequence (whole entry): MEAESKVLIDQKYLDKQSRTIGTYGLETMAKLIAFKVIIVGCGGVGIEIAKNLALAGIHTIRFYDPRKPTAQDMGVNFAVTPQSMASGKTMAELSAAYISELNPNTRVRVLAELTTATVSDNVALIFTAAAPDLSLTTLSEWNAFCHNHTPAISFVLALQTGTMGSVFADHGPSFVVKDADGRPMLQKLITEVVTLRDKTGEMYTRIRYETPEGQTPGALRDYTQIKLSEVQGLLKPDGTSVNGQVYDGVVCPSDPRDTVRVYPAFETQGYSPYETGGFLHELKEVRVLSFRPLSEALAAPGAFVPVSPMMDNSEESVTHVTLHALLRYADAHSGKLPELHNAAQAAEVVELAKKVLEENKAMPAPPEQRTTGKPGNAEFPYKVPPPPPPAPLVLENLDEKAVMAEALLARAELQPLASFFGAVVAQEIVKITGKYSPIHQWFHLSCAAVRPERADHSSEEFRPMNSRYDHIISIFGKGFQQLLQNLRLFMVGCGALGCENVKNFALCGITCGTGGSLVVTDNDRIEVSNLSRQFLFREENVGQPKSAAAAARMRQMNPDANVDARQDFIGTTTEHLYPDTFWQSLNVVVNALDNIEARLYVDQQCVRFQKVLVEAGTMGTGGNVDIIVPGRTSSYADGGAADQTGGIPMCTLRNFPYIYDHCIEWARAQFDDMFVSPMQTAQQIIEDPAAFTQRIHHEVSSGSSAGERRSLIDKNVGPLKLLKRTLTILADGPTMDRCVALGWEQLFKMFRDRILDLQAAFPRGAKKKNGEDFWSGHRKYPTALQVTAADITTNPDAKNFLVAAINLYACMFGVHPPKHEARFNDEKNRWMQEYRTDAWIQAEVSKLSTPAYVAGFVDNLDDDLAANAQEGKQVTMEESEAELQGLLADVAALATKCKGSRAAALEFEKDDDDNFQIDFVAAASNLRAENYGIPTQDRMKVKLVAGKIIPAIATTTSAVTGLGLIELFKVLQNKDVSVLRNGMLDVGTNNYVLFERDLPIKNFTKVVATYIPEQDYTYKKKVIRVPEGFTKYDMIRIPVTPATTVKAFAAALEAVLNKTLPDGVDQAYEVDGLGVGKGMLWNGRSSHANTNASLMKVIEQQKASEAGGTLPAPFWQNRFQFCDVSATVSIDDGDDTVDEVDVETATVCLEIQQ

[3] = target: Sialic acid-binding Ig-like lectin 9 (Homo sapiens) (UniProt Q9Y336); test: Hs-Siglec9 ALPHAscreen SOP 20170721; conditions: 10 µM
Chain of Sialic acid-binding Ig-like lectin 9 (Homo sapiens) (Q9Y336 whole entry): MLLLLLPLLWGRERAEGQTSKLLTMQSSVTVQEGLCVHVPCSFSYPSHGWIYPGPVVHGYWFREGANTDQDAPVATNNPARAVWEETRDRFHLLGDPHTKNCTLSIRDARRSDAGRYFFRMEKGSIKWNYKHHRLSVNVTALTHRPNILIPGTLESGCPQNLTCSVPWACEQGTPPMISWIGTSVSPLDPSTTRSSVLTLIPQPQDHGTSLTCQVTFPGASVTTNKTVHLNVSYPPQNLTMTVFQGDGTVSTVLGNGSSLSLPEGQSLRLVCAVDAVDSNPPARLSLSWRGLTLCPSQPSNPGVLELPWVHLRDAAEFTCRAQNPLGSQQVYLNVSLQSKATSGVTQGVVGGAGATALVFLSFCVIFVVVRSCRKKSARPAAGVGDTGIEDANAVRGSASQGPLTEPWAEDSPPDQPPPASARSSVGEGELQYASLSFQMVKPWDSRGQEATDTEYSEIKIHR

Trypanosoma cruzi = test: Trypanosoma cruzi phosphomannomutase and mannose-1-phosphate guanylyltransferase assay; type: functional; conditions: 10 µM
[4] = target: T2, Arginase-2, mitochondrial (Homo sapiens) (UniProt P78540); test: in vitro enzyme assay to detect the production of urea directly proportional to the activity of Arginase II; type: functional; conditions: 33.3 µM; also: in the data most compounds retested in dose-response had high values
T2 sequence (whole entry): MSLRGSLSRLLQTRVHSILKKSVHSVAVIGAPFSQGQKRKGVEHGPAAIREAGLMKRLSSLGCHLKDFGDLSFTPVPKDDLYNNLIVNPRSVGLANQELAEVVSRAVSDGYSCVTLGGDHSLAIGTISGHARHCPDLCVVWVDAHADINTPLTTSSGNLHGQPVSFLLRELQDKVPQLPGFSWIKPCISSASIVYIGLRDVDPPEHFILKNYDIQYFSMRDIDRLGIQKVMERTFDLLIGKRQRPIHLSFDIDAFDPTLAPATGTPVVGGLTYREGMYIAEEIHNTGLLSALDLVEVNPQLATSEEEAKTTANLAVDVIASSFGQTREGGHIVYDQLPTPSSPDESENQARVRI

[5] = target: T3, Proteasome subunit beta (Trypanosoma cruzi) (UniProt O96673); test: Trypanosoma cruzi proteasome chymotrypsin-like activity (TcProtChymo) assay.; also: in the data most compounds retested in dose-response had high values; type: functional; conditions: 9.37 µM
T3 sequence (whole entry): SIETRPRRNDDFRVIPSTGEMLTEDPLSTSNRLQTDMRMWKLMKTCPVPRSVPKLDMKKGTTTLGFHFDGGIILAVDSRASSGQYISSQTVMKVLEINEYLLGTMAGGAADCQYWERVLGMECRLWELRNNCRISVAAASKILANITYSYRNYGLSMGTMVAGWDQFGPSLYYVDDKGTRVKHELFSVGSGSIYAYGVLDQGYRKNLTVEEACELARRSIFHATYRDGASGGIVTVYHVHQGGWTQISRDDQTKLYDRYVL

Homo sapiens = species: Homo sapiens; test: To identify inhibition of the IFN signalling (Jak-Stat) pathway via expression of an eGFP reporter gene under the control of an IFN-stimulated response element (ISRE) containing MxA promoter.; type: functional; conditions: 30 µM
[6] = target: T4, Tyrosyl-tRNA synthetase, putative (Trypanosoma cruzi (strain CL Brener)) (UniProt Q4DSP6); test: Trypanosoma cruzi tyrosyl tRNA synthetase (TcYRS) _High Tyrosine SOP; type: functional; conditions: 30 µM; also: in the data most compounds retested in dose-response had high values
T4 sequence (whole entry): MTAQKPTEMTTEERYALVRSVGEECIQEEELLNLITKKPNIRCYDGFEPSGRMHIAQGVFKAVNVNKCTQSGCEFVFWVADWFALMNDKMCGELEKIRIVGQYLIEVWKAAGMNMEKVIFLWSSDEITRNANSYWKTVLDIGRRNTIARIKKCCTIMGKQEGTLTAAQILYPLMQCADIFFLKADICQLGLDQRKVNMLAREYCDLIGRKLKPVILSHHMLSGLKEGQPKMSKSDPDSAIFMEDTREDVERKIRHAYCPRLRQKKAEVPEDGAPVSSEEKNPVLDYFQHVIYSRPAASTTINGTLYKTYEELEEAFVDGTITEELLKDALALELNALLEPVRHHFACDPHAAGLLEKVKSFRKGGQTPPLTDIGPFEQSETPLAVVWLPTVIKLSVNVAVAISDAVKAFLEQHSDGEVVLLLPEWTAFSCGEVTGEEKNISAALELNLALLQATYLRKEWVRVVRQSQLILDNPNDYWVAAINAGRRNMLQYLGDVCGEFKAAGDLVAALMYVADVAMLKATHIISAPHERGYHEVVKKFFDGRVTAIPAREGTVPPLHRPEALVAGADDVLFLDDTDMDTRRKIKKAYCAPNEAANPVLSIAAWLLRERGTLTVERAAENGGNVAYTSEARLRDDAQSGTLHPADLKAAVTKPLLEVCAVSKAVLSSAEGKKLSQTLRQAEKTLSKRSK

[7] = target: T4, Tyrosyl-tRNA synthetase, putative (Trypanosoma cruzi (strain CL Brener)); test: Trypanosoma cruzi tyrosyl tRNA synthetase (TcYRS) SOP; type: functional; conditions: 30 µM
[8] = target: Chromo domain-containing protein 1 (Saccharomyces cerevisiae (strain ATCC 204508 / S288c) (Baker's yeast)) (UniProt P32657); test: ScCHD-1 Enzyme Inhibition Assay; type: functional; conditions: 30 µM; also: in the data most compounds retested in dose-response had high values
Chain of Chromo domain-containing protein 1 (Saccharomyces cerevisiae (strain ATCC 204508 / S288c) (Baker's yeast)) (P32657 whole entry, the tested form may be a part): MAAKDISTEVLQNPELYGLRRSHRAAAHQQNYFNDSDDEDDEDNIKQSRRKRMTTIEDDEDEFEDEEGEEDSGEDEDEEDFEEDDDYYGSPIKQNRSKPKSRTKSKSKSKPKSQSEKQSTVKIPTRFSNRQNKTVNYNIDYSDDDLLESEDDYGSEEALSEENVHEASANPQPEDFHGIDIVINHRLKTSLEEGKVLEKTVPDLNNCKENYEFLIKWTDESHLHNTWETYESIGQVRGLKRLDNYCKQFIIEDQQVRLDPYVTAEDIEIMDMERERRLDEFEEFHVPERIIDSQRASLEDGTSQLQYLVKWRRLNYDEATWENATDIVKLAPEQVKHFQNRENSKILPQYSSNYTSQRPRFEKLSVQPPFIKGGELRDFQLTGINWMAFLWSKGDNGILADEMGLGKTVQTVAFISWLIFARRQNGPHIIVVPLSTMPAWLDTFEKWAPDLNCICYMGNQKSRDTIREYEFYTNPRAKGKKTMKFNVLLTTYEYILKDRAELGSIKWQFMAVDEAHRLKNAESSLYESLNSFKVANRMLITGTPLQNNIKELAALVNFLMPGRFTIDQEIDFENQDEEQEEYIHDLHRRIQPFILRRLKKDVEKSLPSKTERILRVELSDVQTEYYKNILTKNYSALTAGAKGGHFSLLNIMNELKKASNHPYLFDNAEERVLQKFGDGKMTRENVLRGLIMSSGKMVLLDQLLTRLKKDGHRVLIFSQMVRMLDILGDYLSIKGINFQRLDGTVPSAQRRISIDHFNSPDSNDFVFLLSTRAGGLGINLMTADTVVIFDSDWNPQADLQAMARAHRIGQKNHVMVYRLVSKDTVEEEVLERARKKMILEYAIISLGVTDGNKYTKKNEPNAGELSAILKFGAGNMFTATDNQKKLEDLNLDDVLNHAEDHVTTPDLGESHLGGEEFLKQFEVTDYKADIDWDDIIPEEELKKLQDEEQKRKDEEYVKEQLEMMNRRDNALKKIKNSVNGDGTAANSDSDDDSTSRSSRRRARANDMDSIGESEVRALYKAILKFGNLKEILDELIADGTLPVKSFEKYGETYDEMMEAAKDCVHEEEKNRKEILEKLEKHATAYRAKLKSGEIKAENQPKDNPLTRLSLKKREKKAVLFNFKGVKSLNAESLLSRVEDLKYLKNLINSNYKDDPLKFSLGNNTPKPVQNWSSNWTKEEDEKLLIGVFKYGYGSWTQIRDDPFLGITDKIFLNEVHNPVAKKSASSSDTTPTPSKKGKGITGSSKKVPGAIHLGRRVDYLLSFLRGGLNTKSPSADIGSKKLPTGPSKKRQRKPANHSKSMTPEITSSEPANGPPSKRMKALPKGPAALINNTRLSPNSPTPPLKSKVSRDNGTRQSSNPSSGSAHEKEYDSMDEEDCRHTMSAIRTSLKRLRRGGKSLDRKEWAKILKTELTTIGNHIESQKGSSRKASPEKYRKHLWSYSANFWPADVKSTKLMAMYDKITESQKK

Chain of Protein translocase subunit SecA (Escherichia coli (strain K12)) (P10408 whole entry): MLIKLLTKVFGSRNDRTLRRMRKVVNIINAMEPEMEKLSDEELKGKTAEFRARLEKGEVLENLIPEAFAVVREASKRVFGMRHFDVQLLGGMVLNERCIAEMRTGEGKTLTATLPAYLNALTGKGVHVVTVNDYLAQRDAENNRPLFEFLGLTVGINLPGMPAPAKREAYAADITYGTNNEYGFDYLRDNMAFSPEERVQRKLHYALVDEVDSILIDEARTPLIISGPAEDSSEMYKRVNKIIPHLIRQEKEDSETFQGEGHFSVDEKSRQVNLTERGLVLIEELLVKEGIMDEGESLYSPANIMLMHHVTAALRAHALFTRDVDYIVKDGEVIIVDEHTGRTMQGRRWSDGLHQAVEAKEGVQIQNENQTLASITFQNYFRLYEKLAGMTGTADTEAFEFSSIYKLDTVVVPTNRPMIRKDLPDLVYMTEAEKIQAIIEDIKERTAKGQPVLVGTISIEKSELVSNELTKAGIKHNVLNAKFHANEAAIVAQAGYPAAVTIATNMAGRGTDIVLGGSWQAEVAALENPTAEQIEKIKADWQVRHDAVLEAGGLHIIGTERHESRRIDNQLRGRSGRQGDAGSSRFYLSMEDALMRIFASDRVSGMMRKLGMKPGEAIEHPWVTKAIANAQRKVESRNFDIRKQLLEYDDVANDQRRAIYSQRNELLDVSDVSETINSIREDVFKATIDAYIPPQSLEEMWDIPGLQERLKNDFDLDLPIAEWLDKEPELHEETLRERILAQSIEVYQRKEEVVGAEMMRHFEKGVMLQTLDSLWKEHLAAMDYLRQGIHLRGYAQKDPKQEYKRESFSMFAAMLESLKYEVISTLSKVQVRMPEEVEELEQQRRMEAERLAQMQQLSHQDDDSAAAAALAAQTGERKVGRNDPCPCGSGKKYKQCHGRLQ

SMILES: CCN1CCn2nc(CCC(=O)N3CCCC3)cc2C1
- Percent Effect [1]: -6.01%
- Percent Effect [2]: 2.7%
- Percent Effect [3]: 0.796%
- Percent Effect (Trypanosoma cruzi): -3.98%
- Percent Effect [4]: 0.35%
- Percent Effect [5]: 19%
- Percent Effect (Homo sapiens): 8.04%
- Percent Effect [6]: 5.85%
- Percent Effect [7]: 14.6%
- Percent Effect [8]: -5.3%

SMILES: CCn1ccnc1CNCC1CCN(CC(O)c2ccccc2)CC1 (stereo not given)
- Percent Effect [1]: -3.91%
- Percent Effect [2]: -5.13%
- Percent Effect [3]: -9.4%
- Percent Effect (Trypanosoma cruzi): 5.92%
- Percent Effect [4]: 11.9%
- Percent Effect [5]: -2.13%
- Percent Effect (Homo sapiens): 4.15%
- Percent Effect [6]: 3.35%
- Percent Effect [7]: 6.02%
- Percent Effect [8]: -1.13%

SMILES: O=C(c1ccco1)N1C[C@H]2CCCN(CC3CCOCC3)[C@H]2C1
- Percent Effect [1]: -3.2%
- Percent Effect [2]: 6.49%
- Percent Effect [3]: -2.43%
- Percent Effect (Trypanosoma cruzi): -4.77%
- Percent Effect [4]: -1.62%
- Percent Effect [5]: 11.9%
- Percent Effect (Homo sapiens): 1.5%
- Percent Effect [6]: 4.74%
- Percent Effect [7]: 15.4%
- Percent Effect [8]: -2.11%

SMILES: COCCN1CC[C@]2(CN(C(=O)c3cccs3)C[C@H]2C)C1=O
- Percent Effect [1]: 0.25%
- Percent Effect [2]: 1.3%
- Percent Effect [3]: 1.96%
- Percent Effect (Trypanosoma cruzi): -0.938%
- Percent Effect [4]: -0.457%
- Percent Effect [5]: 9.7%
- Percent Effect (Homo sapiens): 0.303%
- Percent Effect [6]: 0.966%
- Percent Effect [7]: 0%
- Percent Effect [8]: 0.0651%

SMILES: CS(=O)(=O)Cc1cccc(C(=O)N2CCCC(n3cccn3)C2)c1 (stereo not given)
- Percent Effect [1]: -3.02%
- Percent Effect [2]: 2.56%
- Percent Effect [3]: -5.84%
- Percent Effect (Trypanosoma cruzi): -5.92%
- Percent Effect [4]: -1.23%
- Percent Effect [5]: 4.69%
- Percent Effect (Homo sapiens): 24.6%
- Percent Effect [6]: 2.39%
- Percent Effect [7]: 1.21%
- Percent Effect [8]: -5.08%

SMILES: CCc1nc(C2CCCN2C(=O)c2ncoc2CC)no1 (stereo not given)
- Percent Effect [1]: -4.57%
- Percent Effect [2]: 7.69%
- Percent Effect [3]: 5.36%
- Percent Effect (Trypanosoma cruzi): 10.6%
- Percent Effect [4]: -4.92%
- Percent Effect [5]: -5.38%
- Percent Effect (Homo sapiens): -5.4%
- Percent Effect [6]: 2.39%
- Percent Effect [7]: 8.43%
- Percent Effect [8]: 0.961%

SMILES: CC(NC(=O)N1CCN(c2ccccc2)CC1)c1nncn1C (stereo not given)
- Percent Effect [1]: 1.88%
- Percent Effect [2]: 10.7%
- Percent Effect [3]: -3.63%
- Percent Effect (Trypanosoma cruzi): -2.81%
- Percent Effect [4]: 7.54%
- Percent Effect [5]: 11.4%
- Percent Effect (Homo sapiens): 13.4%
- Percent Effect [6]: 3.68%
- Percent Effect [7]: 5.13%
- Percent Effect [8]: -13.8%

SMILES: O=C(c1ccc(F)cc1F)N1C[C@@H](O)[C@H](N2CCOCC2)C1
- Percent Effect [1]: -1.31%
- Percent Effect [2]: 20%
- Percent Effect [3]: -7.22%
- Percent Effect (Trypanosoma cruzi): -0.789%
- Percent Effect [4]: -3.1%
- Percent Effect [5]: 17.9%
- Percent Effect (Homo sapiens): 2.56%
- Percent Effect [6]: 1.06%
- Percent Effect [7]: 17.5%
- Percent Effect [8]: -25.9%

SMILES: CC(NC(=O)N1CCN(c2ccc(Cl)cc2)CC1)C(=O)N1CCSCC1 (stereo not given)
- Percent Effect [1]: -6.05%
- Percent Effect [2]: 8.11%
- Percent Effect [3]: 0.915%
- Percent Effect (Trypanosoma cruzi): -2.04%
- Percent Effect [4]: 0.35%
- Percent Effect [5]: 17.8%
- Percent Effect (Homo sapiens): 13.2%
- Percent Effect [6]: 5.85%
- Percent Effect [7]: 12.2%
- Percent Effect [8]: -1.19%
